# Sampled rows, rich in hits. Any-hit rate of the full collection: about 17%.
# ClpP mod – qHTS Assay for Activators of ClpP; Potency, µM (top dose mostly 57.5 µM); 340,000 compounds, 1.9% hits; purified B. subtilis ClpP, FRET peptide cleavage, 20 min; AID 651965, 2013; active means well fitted falling curve with a large enough effect; inconclusive means small, poorly fitted or top-dose-only effect; inactive means no such curve, though single readings can be large or run the other way; further: the source files actives as falling curves though it sought activators and does not explain the sign; nearly all actives have a fitted effect of over 65% in size
#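 Buffer: 100 mM Tris/HCl pH8, 100 mM KCl, 0.05% low protease BSA, 2.5% glycerol, 0.01% Tween-20. ClpP 10 microg/mL final; 20 min RT; delta FRET normalized to ADEP and DMSO controls.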
# TDP1 inh – inhibitors of human tyrosyl-DNA phosphodiesterase TDP1; Potency, µM (highest dose often 130 µM), hits mostly inhibitors; recombinant TDP1, AlphaScreen DNA substrate cleavage; AID 485290; 350,000 compounds, 0.28% hits; Q9NUW8; further: nearly all actives have a fitted effect of over 40% in size
# Target sequence (Q9NUW8 whole entry, looked up): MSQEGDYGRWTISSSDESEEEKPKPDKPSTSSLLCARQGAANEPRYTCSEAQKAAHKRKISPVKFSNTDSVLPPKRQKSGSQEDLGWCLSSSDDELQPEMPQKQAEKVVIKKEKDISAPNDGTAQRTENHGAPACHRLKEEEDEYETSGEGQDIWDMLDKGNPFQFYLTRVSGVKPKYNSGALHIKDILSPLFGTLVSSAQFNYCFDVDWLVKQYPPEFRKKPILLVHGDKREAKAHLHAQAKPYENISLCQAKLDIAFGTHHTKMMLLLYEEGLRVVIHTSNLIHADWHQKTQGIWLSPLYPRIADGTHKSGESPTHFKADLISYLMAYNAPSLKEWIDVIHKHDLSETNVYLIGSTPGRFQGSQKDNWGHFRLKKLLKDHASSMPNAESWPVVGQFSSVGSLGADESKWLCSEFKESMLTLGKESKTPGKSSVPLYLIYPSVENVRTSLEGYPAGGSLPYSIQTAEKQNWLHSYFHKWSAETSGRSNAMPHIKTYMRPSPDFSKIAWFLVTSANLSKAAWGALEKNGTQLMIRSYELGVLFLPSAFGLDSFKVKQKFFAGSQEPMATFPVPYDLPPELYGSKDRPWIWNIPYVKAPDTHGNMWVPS
#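 Compounds were preincubated with Tdp1 (1 nM final) for 15 min at room temperature before substrate (15 nM final) started a 5 min reaction; beads (10 ug/ml final) were then added for 10 min before AlphaScreen detection.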
# DT40 TDP1 no CPT – qHTS for Inhibitors of human tyrosyl-DNA phosphodiesterase 1 (TDP1): qHTS in cells in absence of CPT; DT40 Tdp1-/- hTDP1 cells, no CPT, ATP luminescence, 48 h; Potency, µM (doses to about 46.2 µM), hits mostly inhibitors; 420,000 compounds, 15% hits; further: nearly all actives have a fitted effect of over 55% in size
#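 Growth kinetics read by CellTiter-Glo luminescence after ≥48 hr at 37 °C. Cells: DT40 Tdp1-/- stably carrying human TDP1, 400 per well, compound exposure in the absence of CPT (DMSO vehicle).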
# DT40 TDP1 CPT – growth inhibition of DT40 Tdp1-/-;hTDP1 cells with camptothecin (screen for TDP1 inhibitors); Potency, µM (top dose mostly 46.2 µM), most hits filed as inhibitors; chicken DT40 Tdp1-/-;hTDP1 cells + 20 nM CPT, ATP luminescence, 48 h; 420,000 compounds, 12% hits; further: nearly all actives have a fitted effect of over 55% in size
#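 Cell growth measured by CellTiter-Glo luminescence after a minimum 48 h, 37 C compound exposure with 20 nM CPT in Tdp1-knockout DT40 cells stably expressing hTDP1, seeded 400/well; qHTS titration format.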
# Hits are given with their value; i = inactive; ? = inconclusive; nt = no result given; [ ] = remark or other dose. Unless noted, the call rests on the fitted dose curve; in most records, active means well fitted curve in the direction sought with a large enough effect; inconclusive means small, poorly fitted or top-dose-only effect, or another doubt; inactive means no such curve, though single readings can be large; an effect the other way counts as inactive or inconclusive.
SMILES,ClpP mod,TDP1 inh,DT40 TDP1 no CPT,DT40 TDP1 CPT
O=C(COC(=O)c1ccc(-n2cnnn2)cc1)c1ccc(Br)cc1,i,i,i,i
Cc1nc2sc(C(=O)N(C)Cc3ccccc3)c(NC(=O)c3ccccc3)c2c(C)c1Cl,i,i,16µM,?
CC(C)C[C@H]1CN([C@@H](CC(C)C)CN2CCC[C@H]2CN2C(=O)C(=O)NC[C@@H]2Cc2ccc(O)cc2)C(=O)C(=O)N1CCc1ccccc1,i,nt,?,?
CCn1c(C)c(CS(=O)(=O)c2ccccc2)[nH]c1=O,nt,i,2.91µM,4.11µM
CCOC(=O)C(=CNc1ccc2c(c1)c1ccccc1n2CC)C(=O)OCC,?,i,8.2µM,15µM
COC(=O)c1cc(C)ccc1/C=C1/Cc2c(C)cc(C)cc2C1=O,i,nt,?,9.2µM
O=C1CN(C(=O)c2ccc(Cl)cc2Cl)C(c2ccc(F)cc2)c2cc(F)ccc2N1 (stereo not given),i,i,?,?
O=C(c1cccs1)N1CCCC(c2ccccc2)C1 (stereo not given),i,i,18µM,i
COc1ccc(Nc2nc3c(S(=O)(=O)c4ccccc4)nnn3c3ccc(Cl)cc23)cc1,i,i,9.2µM,6.51µM
CSc1ccc(CN2CCC(C(=O)NCc3ccc(C)cc3)CC2)cc1,i,i,i,?
COc1ccccc1C1CC(=O)NC(C)=C1C(=O)OCC(C)C (stereo not given),i,i,13µM,12µM
O=C(c1ccncc1)N1CCC[C@@]2(CCN(Cc3cc(C(F)(F)F)cc(C(F)(F)F)c3)C2)C1,nt,nt,?,i
COC(=O)c1c(NC(=O)COC(=O)[C@@H](NS(=O)(=O)c2cccc(Cl)c2)C(C)C)sc2c1CCC2,i,i,?,?
CCOC(=O)CNc1nc(Cl)nc(Nc2ccc(Cl)cc2)n1,i,i,i,i
CC(C)(C)NC(=O)Cn1cc(S(=O)(=O)Cc2ccccc2Cl)c2ccccc21,i,i,?,?
O=C(COC(=O)Cn1cnc2ccccc21)Nc1cc(S(=O)(=O)N2CCOCC2)ccc1Cl,nt,nt,i,i
CCCN1Cc2cccc(C(=O)Nc3cc(OC)cc(OC)c3)c2C1=O,i,i,i,i
COc1cc(/C=C2\COC/C(=C\c3ccc(O)c(OC)c3)C2=O)ccc1O,nt,i,3.26µM,3.26µM
COc1ccc(S(=O)(=O)Nc2ccc3c(c2)C(=O)N([C@H](C)CO)C[C@H](C)[C@@H](CN(C)C(=O)Nc2ccc(C(F)(F)F)cc2)OCCCC[C@H](C)O3)cc1,i,nt,23.1µM,?
CC(=O)OCC1OC(c2ccc(C(C)=O)cc2)C=CC1OC(C)=O (stereo not given),nt,i[21 µM],nt,nt
Cc1ccc(-n2nc3c(=O)n(CC(=O)NC(C)C)nc(C)c3c2C)cc1,i,i,i,i
CC1(C(=O)Nc2ccc(F)cc2F)CCN1C(=O)CCC1CCCC1 (stereo not given),i,nt,23.1µM,?
Cc1nc(NC(=O)C23CC4CC(CC(C4)C2)C3)sc1Cc1ccc2c(c1)OCO2,i,i,21µM,?
Cc1noc(C)c1COc1ccc(C(=O)OCC(=O)Nc2ccc3ccccc3c2)cc1,i,i,i,i
Cc1nnsc1C(=O)Oc1ccc(C(C)C)cc1,i,i,i,i
SMILES,ClpP mod,TDP1 inh,DT40 TDP1 no CPT,DT40 TDP1 CPT
CCCc1[nH]nc2c1C1(CCN(C(=O)OCc3ccccc3)CC1)C(C#N)=C(N)O2,i,i,?,21µM
c1ccc(CNc2ncnc3sccc23)cc1,i,i,7.3µM,8.2µM
CC(C)c1nc2ccc(C(=O)NCc3ccc(N(C)C)cc3)cc2o1,i,i,i,i
O=C(CSc1nc(-c2cccs2)cc(C(F)(F)F)n1)Nc1cc(OCC(F)(F)F)cc([N+](=O)[O-])c1,i,i,18µM,?
COc1ccccc1N1CCN(c2ccc3c(c2)S(=O)(=O)c2cccc(C(=O)NCC4CC4)c2C3=O)CC1,i,nt,7.3µM,18µM
COC(=O)c1ccc(NC(=O)CN2C(=O)CCc3cc(S(=O)(=O)N4CCCCC4)ccc32)cc1,i,i,i,i
CC1(C(=O)NS(=O)(=O)Cc2ccccc2C(F)(F)F)CCN1C(=O)c1ccco1 (stereo not given),i,nt,i,i
COc1cccc(C(=O)Nc2ccccc2SCc2cc(=O)c3cccc(C)c3[nH]2)c1,i,i,?,i
COc1cc(=O)n2c(c1C(=O)N(C)Cc1nccs1)CCN(Cc1cc3ccccc3s1)CC2,nt,nt,?,i
COc1ccccc1/C=C/C(=O)NCC(=O)N/N=C/c1ccc(C)o1,nt,i,i,i
C[C@@]12C(=O)N(Cc3ccc(-c4ccccc4)cc3)CC(=O)N1[C@H](/C=C/c1ccccc1)[C@@H]1C(=O)N(c3ccccc3)C(=O)[C@@H]12,i,nt,23µM,?
COCCNC(=O)c1nn(-c2ccc(C)cc2)c(=O)n(C)c1=O,i,i,i,i
CC1C(=O)N(Cc2cn(Cc3ccco3)nn2)CCS(=O)(=O)N1Cc1ccc(-c2ccc(Cl)cc2)cc1 (stereo not given),i,nt,13µM,18.4µM
Cc1ccc(C)c(N2CCN(C(=O)CCS(=O)(=O)c3ccc4c(c3)NC(=O)C(C)S4)CC2)c1 (stereo not given),i,i,14.6µM,23.1µM
N#CCCn1c(=O)c(-c2ccc(F)cc2)nc2cnc(Oc3ccccc3)nc21,nt,nt,i,i
O=C(Nc1nc(-c2ccc3c(c2)OCO3)cs1)C1CC1,i,i,2.3µM,2.3µM
COc1ccc(C2=NOC(COc3ccc([N+](=O)[O-])cc3)C2)cc1 (stereo not given),i,nt,i,i
c1ccc2c(c1)CCc1ccccc1C2=C1CCNCC1,i,nt,13µM,15µM
Cc1ccc(S(=O)(=O)NNC(=O)C(=O)NNc2ccccn2)cc1,i,i,?,?
COc1cccc(CNC(=O)Cn2ccc3cc(S(=O)(=O)N4CCCC4)ccc32)c1,i,i,?,?
O=C(COC(=O)c1ccc(F)c(S(=O)(=O)N2CCOCC2)c1)NCc1ccccc1,i,i,i,i
COc1ccc(CCC(=O)NC2CC(=O)N(c3ccccc3)C2)cc1 (stereo not given),i,i,i,i
O=C(O)c1cccnc1SC1CC(=O)N(Cc2ccccc2)C1=O (stereo not given),i,i,20.6µM,14.6µM
CCCCc1ccc(NC(=O)COc2cccc3c(=O)n(C)ccc23)cc1,i,i,18µM,13µM
O=C(Nc1ccc(NC(=O)N2CCN(c3ccccc3O)CC2)cc1)N1CCN(c2ccccc2O)CC1,nt,nt,26µM,?
SMILES,ClpP mod,TDP1 inh,DT40 TDP1 no CPT,DT40 TDP1 CPT
O=C(NCc1cccs1)c1ccc(CSc2nc3cccnc3n2Cc2ccc(F)cc2)cc1,i,i,?,?
COc1ccc(NC(=O)c2c(NC(=O)C(F)(F)F)sc3c2CCCCC3)cc1,i,i[12.3 µM],18.4µM,?
CCOc1ccc(S(=O)(=O)N(CC)CC)cc1NC(=O)CSCc1c(C)noc1C,i,i,?,?
O=C(c1ccc(-n2cncn2)c([N+](=O)[O-])c1)N1CCN(S(=O)(=O)c2c(F)cccc2F)CC1,i,i,?,?
Cc1cccc(CN2C(=O)CSc3ccc(C(=O)NC4CC4)cc32)c1,nt,i,?,0.731µM
O=C(Cn1c(=O)n(Cc2ccco2)c(=O)c2c3c(sc21)CCCCC3)c1ccccc1,i,i,14.6µM,14.6µM
CC(C(=O)N1CCN(Cc2ccc3c(c2)OCO3)CC1)c1ccc([N+](=O)[O-])cc1 (stereo not given),nt,i,?,i
CSCCC1NC(=S)N(Cc2ccccc2)C1=O (stereo not given),i,nt,i,i
